Data published in paper PMC7862700, “An all-to-all approach to the identification of sequence-specific readers for epigenetic DNA modifications on cytosine”.

Columns and labels:
Test in all cases: DAPPL (digital affinity profiling via proximity ligation, sequencing); 10 mM Tris-HCl pH 7.5, 50 mM NaCl, 1 mM DTT, 4% glycerol, room temperature, 30 min; GST-TFs on glutathione beads, 16-mer random dsDNA library, 0.1% formaldehyde crosslink after washing; high values mean tight binding
[1] = target: T1, FLI1 (Homo sapiens, UniProt Q01543 1-452); conditions: protein: recombinant; tags: N-terminal GST; dsDNA, one strand shown
T1 sequence: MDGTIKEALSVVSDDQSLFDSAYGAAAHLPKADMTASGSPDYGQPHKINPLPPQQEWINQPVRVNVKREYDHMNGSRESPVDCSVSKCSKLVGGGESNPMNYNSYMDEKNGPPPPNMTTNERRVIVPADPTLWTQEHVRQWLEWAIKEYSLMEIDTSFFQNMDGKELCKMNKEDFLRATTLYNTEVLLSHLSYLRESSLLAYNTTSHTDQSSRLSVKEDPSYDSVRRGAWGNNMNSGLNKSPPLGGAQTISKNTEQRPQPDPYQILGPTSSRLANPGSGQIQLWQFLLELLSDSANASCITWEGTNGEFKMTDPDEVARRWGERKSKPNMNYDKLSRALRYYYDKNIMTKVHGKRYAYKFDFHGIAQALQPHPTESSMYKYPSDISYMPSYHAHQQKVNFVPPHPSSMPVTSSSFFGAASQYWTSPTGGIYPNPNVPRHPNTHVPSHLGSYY
Method in brief: (§1)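 Pools of DNA-barcoded human transcription factors, expressed in yeast as GST fusions on glutathione beads and combined with a tag-only sample, were incubated with 200 nmole of a 16-mer random double-stranded DNA library. Incubation took 30 min at room temperature in Tris/NaCl/DTT/glycerol buffer and was followed by washing, 0.1% formaldehyde crosslinking, proximity ligation (BsaI/T4 ligase, 1 h, 37 °C), PCR amplification and sequencing on an Illumina NextSeq500. Binding signal is the ratio of a hexamer's read frequency for a factor to its frequency for the tag-only sample.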

[2] = target: T2, ELK1 (Homo sapiens, UniProt P19419 1-428); conditions: protein: recombinant; tags: N-terminal GST; dsDNA, one strand shown
T2 sequence: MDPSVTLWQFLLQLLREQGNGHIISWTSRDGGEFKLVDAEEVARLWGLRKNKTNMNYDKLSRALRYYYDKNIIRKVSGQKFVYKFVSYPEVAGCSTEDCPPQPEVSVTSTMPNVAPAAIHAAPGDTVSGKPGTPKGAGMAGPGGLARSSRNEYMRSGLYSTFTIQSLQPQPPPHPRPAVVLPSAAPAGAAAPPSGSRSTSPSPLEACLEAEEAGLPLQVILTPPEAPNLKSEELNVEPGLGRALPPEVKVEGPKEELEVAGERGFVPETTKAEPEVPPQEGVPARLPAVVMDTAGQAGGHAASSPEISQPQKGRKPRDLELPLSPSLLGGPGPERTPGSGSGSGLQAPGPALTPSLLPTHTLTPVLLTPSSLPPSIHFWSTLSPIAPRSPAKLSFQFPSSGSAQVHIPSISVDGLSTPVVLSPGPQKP
Method in brief: as §1

[3] = target: T3, GABPA (Homo sapiens, UniProt Q06546 1-454); conditions: protein: recombinant; tags: N-terminal GST; dsDNA, one strand shown
T3 sequence: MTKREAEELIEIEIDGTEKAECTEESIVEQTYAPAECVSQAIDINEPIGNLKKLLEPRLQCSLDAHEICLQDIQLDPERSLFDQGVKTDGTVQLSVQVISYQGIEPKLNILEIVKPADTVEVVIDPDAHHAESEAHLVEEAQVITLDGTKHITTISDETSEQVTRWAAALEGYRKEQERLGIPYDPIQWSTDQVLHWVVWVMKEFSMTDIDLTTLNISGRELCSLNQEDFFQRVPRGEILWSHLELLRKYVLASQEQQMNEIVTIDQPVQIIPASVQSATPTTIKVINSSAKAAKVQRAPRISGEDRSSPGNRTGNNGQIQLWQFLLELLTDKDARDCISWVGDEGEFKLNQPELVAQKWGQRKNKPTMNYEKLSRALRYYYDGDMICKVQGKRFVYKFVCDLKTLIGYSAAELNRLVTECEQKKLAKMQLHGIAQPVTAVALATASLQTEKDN
Method in brief: as §1

[4] = target: T4, ERG (Homo sapiens, UniProt P11308 1-479); conditions: protein: recombinant; tags: N-terminal GST; dsDNA, one strand shown
T4 sequence: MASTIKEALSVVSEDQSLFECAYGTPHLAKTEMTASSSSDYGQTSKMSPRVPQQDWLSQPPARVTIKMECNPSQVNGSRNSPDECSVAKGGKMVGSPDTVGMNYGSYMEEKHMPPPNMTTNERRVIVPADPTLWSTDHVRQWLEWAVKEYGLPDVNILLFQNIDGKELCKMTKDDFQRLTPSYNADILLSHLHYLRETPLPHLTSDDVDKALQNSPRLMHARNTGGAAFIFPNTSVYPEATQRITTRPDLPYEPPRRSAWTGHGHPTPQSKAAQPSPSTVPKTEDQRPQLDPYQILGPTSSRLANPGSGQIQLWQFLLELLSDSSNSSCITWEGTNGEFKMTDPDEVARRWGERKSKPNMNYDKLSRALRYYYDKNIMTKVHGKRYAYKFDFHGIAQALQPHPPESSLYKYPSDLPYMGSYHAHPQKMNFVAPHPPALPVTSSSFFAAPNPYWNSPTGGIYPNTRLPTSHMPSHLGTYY
Method in brief: as §1

[5] = target: ELF1 (Homo sapiens, UniProt P32519 1-619); conditions: protein: recombinant; tags: N-terminal GST; dsDNA, one strand shown
Chain of ELF1 (P32519 whole entry): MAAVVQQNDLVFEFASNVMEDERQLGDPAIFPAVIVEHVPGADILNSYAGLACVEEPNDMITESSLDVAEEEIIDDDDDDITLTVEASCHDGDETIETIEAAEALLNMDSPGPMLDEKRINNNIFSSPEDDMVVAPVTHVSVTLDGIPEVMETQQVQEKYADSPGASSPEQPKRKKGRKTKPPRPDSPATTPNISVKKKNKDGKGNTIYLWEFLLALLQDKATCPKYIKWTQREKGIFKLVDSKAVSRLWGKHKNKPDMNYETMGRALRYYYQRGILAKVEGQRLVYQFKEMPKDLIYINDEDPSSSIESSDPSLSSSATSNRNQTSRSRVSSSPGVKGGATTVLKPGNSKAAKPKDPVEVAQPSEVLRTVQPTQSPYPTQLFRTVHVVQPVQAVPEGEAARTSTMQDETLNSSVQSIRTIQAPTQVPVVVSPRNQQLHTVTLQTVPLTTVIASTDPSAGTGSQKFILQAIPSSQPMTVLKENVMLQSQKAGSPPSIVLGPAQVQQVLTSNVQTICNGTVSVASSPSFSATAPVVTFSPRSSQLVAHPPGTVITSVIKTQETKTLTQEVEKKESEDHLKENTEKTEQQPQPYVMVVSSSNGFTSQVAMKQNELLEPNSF
Method in brief: as §1

[6] = target: T5, EHF (Homo sapiens, UniProt Q9NZC4 1-300); conditions: protein: recombinant; tags: N-terminal GST; dsDNA, one strand shown
T5 sequence: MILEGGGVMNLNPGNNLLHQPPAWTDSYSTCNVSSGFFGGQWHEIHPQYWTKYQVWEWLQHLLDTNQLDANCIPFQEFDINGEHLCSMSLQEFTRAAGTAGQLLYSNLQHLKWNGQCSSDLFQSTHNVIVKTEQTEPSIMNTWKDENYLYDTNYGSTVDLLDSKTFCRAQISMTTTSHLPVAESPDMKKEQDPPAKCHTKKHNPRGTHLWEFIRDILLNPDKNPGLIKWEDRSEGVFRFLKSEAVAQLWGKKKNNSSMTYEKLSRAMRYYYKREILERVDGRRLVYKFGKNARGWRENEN
Method in brief: as §1

[7] = target: SPI1 (Homo sapiens, UniProt P17947 1-270); conditions: protein: recombinant; tags: N-terminal GST; dsDNA, one strand shown
Method in brief: as §1

[8] = target: T6, ELK3 (Homo sapiens, UniProt P41970 1-407); conditions: protein: recombinant; tags: N-terminal GST; dsDNA, one strand shown
T6 sequence: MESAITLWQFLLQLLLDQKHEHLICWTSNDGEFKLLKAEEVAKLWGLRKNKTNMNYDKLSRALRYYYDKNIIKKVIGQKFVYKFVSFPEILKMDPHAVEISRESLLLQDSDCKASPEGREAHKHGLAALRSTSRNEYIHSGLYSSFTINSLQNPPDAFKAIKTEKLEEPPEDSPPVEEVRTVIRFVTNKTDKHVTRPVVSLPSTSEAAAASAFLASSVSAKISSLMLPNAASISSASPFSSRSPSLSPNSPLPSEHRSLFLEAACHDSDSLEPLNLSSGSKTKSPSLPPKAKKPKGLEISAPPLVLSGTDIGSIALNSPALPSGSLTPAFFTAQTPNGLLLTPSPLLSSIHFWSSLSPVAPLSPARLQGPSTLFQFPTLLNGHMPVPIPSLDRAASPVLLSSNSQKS
Method in brief: as §1

[9] = target: T7, FEV (Homo sapiens, UniProt Q99581 1-238); conditions: protein: recombinant; tags: N-terminal GST; dsDNA, one strand shown
T7 sequence: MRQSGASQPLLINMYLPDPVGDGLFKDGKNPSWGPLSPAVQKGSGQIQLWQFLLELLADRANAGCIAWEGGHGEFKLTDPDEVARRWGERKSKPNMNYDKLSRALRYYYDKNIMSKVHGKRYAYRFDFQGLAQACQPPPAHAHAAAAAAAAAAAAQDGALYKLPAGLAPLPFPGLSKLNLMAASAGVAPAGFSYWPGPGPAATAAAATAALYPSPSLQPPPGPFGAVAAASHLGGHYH
Method in brief: as §1

[10] = target: ETV5 (Homo sapiens, UniProt P41161 1-510); conditions: protein: recombinant; tags: N-terminal GST; dsDNA, one strand shown
Chain of ETV5 (P41161 whole entry): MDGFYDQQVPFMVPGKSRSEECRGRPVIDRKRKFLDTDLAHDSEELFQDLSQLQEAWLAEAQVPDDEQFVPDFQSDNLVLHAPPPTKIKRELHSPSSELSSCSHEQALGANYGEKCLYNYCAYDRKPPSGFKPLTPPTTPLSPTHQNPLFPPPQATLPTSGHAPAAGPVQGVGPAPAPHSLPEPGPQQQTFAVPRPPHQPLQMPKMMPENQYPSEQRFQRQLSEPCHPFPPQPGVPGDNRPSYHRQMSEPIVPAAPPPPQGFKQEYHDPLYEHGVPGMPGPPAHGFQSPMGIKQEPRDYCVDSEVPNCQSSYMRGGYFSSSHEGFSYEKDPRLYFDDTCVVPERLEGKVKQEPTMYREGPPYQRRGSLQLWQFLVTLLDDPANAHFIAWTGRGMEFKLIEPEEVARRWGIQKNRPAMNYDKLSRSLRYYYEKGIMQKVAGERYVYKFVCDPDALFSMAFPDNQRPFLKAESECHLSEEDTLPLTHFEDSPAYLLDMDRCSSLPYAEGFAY
Method in brief: as §1

[11] = target: HSF1 (Homo sapiens, UniProt Q00613 1-529); conditions: protein: recombinant; tags: N-terminal GST; chain copies: 3; dsDNA, one strand shown
Chain of HSF1 (Q00613 whole entry): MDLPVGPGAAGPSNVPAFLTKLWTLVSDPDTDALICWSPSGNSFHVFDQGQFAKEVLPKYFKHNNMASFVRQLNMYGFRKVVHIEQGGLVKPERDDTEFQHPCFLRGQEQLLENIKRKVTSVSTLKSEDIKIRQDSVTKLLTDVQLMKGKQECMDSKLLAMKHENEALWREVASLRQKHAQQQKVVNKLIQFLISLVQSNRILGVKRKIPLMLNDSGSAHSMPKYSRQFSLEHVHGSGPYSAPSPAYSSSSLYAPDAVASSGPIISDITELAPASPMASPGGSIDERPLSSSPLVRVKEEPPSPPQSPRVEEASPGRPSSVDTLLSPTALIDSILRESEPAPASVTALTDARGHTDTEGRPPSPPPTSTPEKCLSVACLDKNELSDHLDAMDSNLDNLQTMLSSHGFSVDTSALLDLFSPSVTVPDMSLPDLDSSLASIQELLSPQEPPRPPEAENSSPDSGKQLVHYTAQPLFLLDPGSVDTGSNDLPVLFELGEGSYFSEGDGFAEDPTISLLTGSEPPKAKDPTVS
Method in brief: as §1

[12] = target: T8, SPIC (Homo sapiens, UniProt Q8N5J4 1-248); conditions: protein: recombinant; tags: N-terminal GST; dsDNA, one strand shown
T8 sequence: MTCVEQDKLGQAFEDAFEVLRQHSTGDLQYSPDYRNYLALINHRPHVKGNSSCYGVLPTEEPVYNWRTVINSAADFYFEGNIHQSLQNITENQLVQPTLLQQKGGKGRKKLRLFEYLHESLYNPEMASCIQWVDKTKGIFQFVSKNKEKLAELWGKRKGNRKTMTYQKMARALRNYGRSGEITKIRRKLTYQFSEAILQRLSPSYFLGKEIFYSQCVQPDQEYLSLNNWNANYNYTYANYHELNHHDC
Method in brief: as §1

[13] = target: ELF4 (Homo sapiens, UniProt Q99607 1-663); conditions: protein: recombinant; tags: N-terminal GST; dsDNA, one strand shown
Chain of ELF4 (Q99607 whole entry): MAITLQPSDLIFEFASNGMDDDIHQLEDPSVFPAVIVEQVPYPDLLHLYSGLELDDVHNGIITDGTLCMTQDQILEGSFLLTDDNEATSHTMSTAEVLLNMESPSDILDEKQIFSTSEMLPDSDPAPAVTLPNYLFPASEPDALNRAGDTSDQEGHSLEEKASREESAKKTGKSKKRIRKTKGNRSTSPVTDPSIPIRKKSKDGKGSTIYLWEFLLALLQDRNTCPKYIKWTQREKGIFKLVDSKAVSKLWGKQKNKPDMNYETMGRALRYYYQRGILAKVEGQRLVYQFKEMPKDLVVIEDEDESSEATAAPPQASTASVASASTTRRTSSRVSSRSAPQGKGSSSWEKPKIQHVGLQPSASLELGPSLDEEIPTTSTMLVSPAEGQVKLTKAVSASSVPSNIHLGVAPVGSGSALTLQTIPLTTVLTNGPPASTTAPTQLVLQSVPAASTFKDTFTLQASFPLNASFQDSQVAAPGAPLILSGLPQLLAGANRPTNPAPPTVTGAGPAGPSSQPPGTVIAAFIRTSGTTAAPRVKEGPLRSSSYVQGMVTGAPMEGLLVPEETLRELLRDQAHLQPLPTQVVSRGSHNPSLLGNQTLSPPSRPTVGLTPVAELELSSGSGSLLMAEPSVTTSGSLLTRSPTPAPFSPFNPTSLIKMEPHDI
Method in brief: as §1

[14] = target: T9, ELK4 (Homo sapiens, UniProt P28324-2 1-405); conditions: protein: recombinant; tags: N-terminal GST; dsDNA, one strand shown
T9 sequence: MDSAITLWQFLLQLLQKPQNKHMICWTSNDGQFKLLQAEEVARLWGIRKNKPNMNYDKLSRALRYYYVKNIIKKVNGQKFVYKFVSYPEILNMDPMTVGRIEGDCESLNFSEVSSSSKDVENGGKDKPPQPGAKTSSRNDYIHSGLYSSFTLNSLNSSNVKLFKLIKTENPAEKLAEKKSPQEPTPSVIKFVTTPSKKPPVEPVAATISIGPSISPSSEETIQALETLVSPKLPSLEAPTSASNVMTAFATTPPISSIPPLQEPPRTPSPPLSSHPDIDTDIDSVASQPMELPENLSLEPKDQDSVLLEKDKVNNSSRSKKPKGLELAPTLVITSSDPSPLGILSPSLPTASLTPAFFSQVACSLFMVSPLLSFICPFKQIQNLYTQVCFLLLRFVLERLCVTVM
Method in brief: as §1

[15] = target: T10, ETV2 (Homo sapiens, UniProt O00321 1-342); conditions: protein: recombinant; tags: N-terminal GST; dsDNA, one strand shown
T10 sequence: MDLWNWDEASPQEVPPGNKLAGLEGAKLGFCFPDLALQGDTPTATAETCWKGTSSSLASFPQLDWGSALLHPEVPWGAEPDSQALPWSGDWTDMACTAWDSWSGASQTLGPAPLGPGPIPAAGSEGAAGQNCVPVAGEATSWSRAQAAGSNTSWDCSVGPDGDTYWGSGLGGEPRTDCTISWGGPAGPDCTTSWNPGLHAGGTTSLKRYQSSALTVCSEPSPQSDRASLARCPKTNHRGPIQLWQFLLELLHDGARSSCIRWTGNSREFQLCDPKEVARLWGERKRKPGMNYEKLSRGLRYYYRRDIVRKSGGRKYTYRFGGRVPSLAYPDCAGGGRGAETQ
Method in brief: as §1

[16] = target: T11, ELF3 (Homo sapiens, UniProt P78545 1-371); conditions: protein: recombinant; tags: N-terminal GST; dsDNA, one strand shown
T11 sequence: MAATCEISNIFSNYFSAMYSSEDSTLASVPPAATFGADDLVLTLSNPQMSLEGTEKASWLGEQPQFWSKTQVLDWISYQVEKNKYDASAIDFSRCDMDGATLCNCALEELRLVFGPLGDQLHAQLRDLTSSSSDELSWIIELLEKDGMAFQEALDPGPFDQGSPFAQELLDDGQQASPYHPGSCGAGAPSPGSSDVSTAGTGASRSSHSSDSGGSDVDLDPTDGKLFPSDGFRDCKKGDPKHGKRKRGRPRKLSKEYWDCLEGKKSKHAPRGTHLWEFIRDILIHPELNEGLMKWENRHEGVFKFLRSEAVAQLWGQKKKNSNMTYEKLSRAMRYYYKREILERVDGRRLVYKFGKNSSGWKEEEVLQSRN
Method in brief: as §1

[17] = target: CRX (Homo sapiens, UniProt O43186 1-299); conditions: protein: recombinant; tags: N-terminal GST; dsDNA, one strand shown
Chain of CRX (O43186 whole entry): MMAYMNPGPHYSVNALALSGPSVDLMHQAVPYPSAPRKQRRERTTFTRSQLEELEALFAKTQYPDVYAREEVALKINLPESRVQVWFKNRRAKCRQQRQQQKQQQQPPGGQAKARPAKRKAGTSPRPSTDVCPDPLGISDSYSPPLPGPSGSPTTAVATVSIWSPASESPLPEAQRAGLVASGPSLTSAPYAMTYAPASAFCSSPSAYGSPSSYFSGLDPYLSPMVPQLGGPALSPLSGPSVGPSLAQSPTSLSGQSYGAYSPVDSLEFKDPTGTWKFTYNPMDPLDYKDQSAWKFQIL
Method in brief: as §1

[18] = target: ETV1 (Homo sapiens, UniProt P50549 1-477); conditions: protein: recombinant; tags: N-terminal GST; dsDNA, one strand shown
Chain of ETV1 (P50549 whole entry): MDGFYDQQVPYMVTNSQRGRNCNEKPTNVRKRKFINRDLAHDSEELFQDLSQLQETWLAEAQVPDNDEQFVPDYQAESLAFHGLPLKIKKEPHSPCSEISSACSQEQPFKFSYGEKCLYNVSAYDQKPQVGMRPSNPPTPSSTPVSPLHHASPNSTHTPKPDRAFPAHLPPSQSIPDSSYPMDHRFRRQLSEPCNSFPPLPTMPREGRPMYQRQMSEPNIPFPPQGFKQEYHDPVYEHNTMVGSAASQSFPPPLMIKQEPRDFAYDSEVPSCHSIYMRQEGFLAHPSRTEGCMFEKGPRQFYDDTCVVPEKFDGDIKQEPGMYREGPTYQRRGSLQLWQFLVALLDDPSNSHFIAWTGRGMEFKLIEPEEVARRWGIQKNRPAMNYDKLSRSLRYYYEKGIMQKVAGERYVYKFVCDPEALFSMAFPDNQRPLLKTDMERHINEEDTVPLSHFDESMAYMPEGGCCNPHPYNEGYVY
Method in brief: as §1

ACGTAA
binding signal [1]: 1.07 fold enrichment (6-mer frequency, TF over GST control) | binding signal [2]: 1.2 fold enrichment (6-mer frequency, TF over GST control) | binding signal [3]: 1.17 fold enrichment (6-mer frequency, TF over GST control) | binding signal [4]: 1.03 fold enrichment (6-mer frequency, TF over GST control) | binding signal [5]: 1.07 fold enrichment (6-mer frequency, TF over GST control) | binding signal [6]: 1.04 fold enrichment (6-mer frequency, TF over GST control) | binding signal [7]: 1.05 fold enrichment (6-mer frequency, TF over GST control) | binding signal [8]: 1.15 fold enrichment (6-mer frequency, TF over GST control) | binding signal [9]: 1.07 fold enrichment (6-mer frequency, TF over GST control) | binding signal [10]: 1.16 fold enrichment (6-mer frequency, TF over GST control) | binding signal [11]: 1.17 fold enrichment (6-mer frequency, TF over GST control) | binding signal [12]: 1.12 fold enrichment (6-mer frequency, TF over GST control) | binding signal [13]: 1.14 fold enrichment (6-mer frequency, TF over GST control) | binding signal [14]: 1.12 fold enrichment (6-mer frequency, TF over GST control) | binding signal [15]: 1.12 fold enrichment (6-mer frequency, TF over GST control) | binding signal [16]: 1.07 fold enrichment (6-mer frequency, TF over GST control) | binding signal [17]: 1.27 fold enrichment (6-mer frequency, TF over GST control) | binding signal [18]: 1.12 fold enrichment (6-mer frequency, TF over GST control)
